From the antibiotic and cytotoxicity screens of Wong et al. (2023)
Hit rate of the full screen: of about 39,000 compounds, about 500 (1.3%) were called active. The sample holds actives, similar compounds and a random draw of the others, so the mix is not that of the screen.

These compounds were tested on S. aureus RN4220 (assay: growth inhibition call (relative growth <= 0.2)). Conditions: 50 µM.
With `C[C@@H]1CN([C@@H](C)CO)S(=O)(=O)c2ccc(Br)cc2O[C@H]1CN(C)S(=O)(=O)c1ccc(F)cc1` the growth inhibition call was “inactive”. `Cc1cc(O)cc(=O)[nH]1` was tested, and the growth inhibition call was “inactive”. With `O=C(Nc1ccc(S(=O)(=O)OCC(F)(F)C(F)(F)C(F)(F)C(F)F)cc1)NC1(C(F)(F)F)Oc2ccccc2O1` the growth inhibition call was “active”. `C[C@H]1CN([C@@H](C)CO)S(=O)(=O)c2ccc(C#Cc3ccc(F)cc3)cc2O[C@H]1CN(C)C(=O)CN(C)C` was tested, and the growth inhibition call was “active”. With `Cc1noc(C)c1NC(=O)Nc1ccc2c(c1)C(=O)N([C@H](C)CO)C[C@@H](C)[C@@H](CN(C)C(=O)Nc1c(C)noc1C)OCCCC[C@@H](C)O2` the growth inhibition call was “inactive”. With `C[C@H]1CN([C@@H](C)CO)C(=O)c2cccc(NS(=O)(=O)c3cn(C)cn3)c2O[C@H]1CN(C)S(=O)(=O)c1ccccc1` the growth inhibition call was “inactive”. With `C[C@@H]1CCCCO[C@H](CN(C)Cc2ccccc2)[C@@H](C)CN([C@@H](C)CO)C(=O)c2cc(NS(=O)(=O)c3ccc(F)cc3)ccc2O1` the growth inhibition call was “inactive”. In the case of `C[C@H](CO)N1C[C@H](C)[C@@H](CN(C)Cc2ccc3c(c2)OCO3)Oc2ccc(NC(=O)Nc3ccc(C(F)(F)F)cc3)cc2C1=O`, the growth inhibition call was “inactive”. For `FC(F)(F)c1ccc(CSc2c[nH]c3ccccc23)cc1`, the growth inhibition call was “active”. With `COCC#Cc1ccc2c(c1)O[C@H](CN(C)C(=O)c1ccccc1F)[C@@H](C)CN([C@@H](C)CO)S2(=O)=O` the growth inhibition call was “inactive”. `CN[C@H]1[C@@H](O[C@H]2[C@@H](O[C@H]3[C@@H](O)[C@@H](O)[C@@H](NC(=N)N)[C@@H](O)[C@@H]3NC(=N)N)O[C@@H](C)[C@@]2(O)C=O)O[C@@H](CO)[C@@H](O)[C@@H]1O.CN[C@H]1[C@@H](O[C@H]2[C@@H](O[C@H]3[C@@H](O)[C@@H](O)[C@@H](NC(=N)N)[C@@H](O)[C@@H]3NC(=N)N)O[C@@H](C)[C@@]2(O)C=O)O[C@@H](CO)[C@@H](O)[C@@H]1O.O=S(=O)(O)O.O=S(=O)(O)O.O=S(=O)(O)O` was tested, and the growth inhibition call was “inactive”. For `COc1cc(CN2CCC(C(=O)N[C@@H](c3ccc(-c4ccccc4)cc3)c3cnccn3)CC2)cc(OC)c1`, the growth inhibition call was “inactive”. In the case of `C[C@@H]1CN([C@H](C)CO)C(=O)c2cccc(NC(=O)CCCCCC(=O)Nc3ccccc3N)c2O[C@@H]1CN(C)Cc1ccc(-c2ccccc2)cc1`, the growth inhibition call was “inactive”. In the case of `COc1ccc(S(=O)(=O)Nc2ccc3c(c2)C(=O)N([C@@H](C)CO)C[C@@H](C)[C@H](CN(C)Cc2ccc(C(F)(F)F)cc2)OCCCC[C@H](C)O3)cc1`, the growth inhibition call was “inactive”. For `C[C@H](CO)N1C[C@H](C)[C@@H](CN(C)Cc2ccc(C(=O)O)cc2)Oc2ccc(NC(=O)Cn3cnnn3)cc2C1=O`, the growth inhibition call was “inactive”. `CC(C)NC(=O)Nc1cccc2c1O[C@H](CN(C)S(=O)(=O)c1ccc(F)cc1)[C@H](C)CN([C@H](C)CO)C2=O` was tested, and the growth inhibition call was “inactive”. In the case of `C[C@@H]1CCCCO[C@@H](CN(C)S(=O)(=O)c2cccs2)[C@H](C)CN([C@H](C)CO)C(=O)c2cc(NC(=O)c3ccccc3)ccc2O1`, the growth inhibition call was “inactive”.
